This note sets out measurements from ChEMBL document CHEMBL1157539, “Thousands of chemical starting points for antimalarial lead identification” (Nature, 2010).

The structures appear in SMILES notation. Whole data set: some 13,000 compounds, median “IFI” near 4, cut for the highest 2% near 17. The sample holds the highest values, similar compounds and a random draw of the others, so the mix is not that of the screen.

The assay in a line: GSK_TCMDC: Inhibition Frequency Index (IFI). The number of non-kinase HTS assays where a compound showed > 50 % inhibition, expressed as a percentage of the number of such assays in which the compound was tested. It is filed as functional.
Take `COCCN1CCN(Cc2ccc(-c3ccc(-c4nc5cc(F)ccc5[nH]4)cc3)cc2)CC1`: the IFI is 4.9%.

In the case of `O=C(NC1CCC(N2CCN(c3cccc(C(F)(F)F)c3)CC2)CC1)c1cc2ccccc2[nH]1` (stereo not given), the IFI came out at 17.6%.

The compound `CSc1ccc2ccccc2c1CNCCCCCCNCc1c(SC)ccc2ccccc12` registered an IFI of 12.3%. Under `CCc1cn(CCc2ccccc2)c2ccc(C(=O)N[C@@H](Cc3ccccc3)[C@H](O)CNC(C)(C)CCCC(C)C)cc12` stands 8.7%; under `FC(F)(F)COc1ccc(CNCCCCCCNCc2ccc(OCC(F)(F)F)c3ccccc23)c2ccccc12`, 21%; under `CC(=O)N1N=C(c2ccc(Cl)cc2)Sc2c1nc(-c1ccccc1)n2C(C)=O`, 0%. Under `CCNc1cc(C)nc(Nc2ccc(NS(=O)(=O)c3ccccc3)cc2)n1` stands 20.4%. Under `Cc1ccc(C(O)CNc2ccnc(Nc3cccc(-c4csc(C)n4)c3)n2)cc1` (stereo not given) stands 8.74%.

In turn, `FC(F)(F)c1cccc(Nc2nc3nonc3nc2NC2C3CC4CC(C3)CC2C4)c1` (stereo not given) had an IFI of 20.6%.

Turning to `c1ccc2c(NCCCCCCCCNc3ccnc4ccccc34)ccnc2c1`, the IFI is 8.27%.

For `COc1cc(NCCCCNc2ccc(Cl)c(Cl)c2)nc2ccccc12`, the IFI came out at 26.5%. The same measure for `C=CCOC(=O)N1CCC(CNCc2cccc(-c3ccc(-c4nc5cccc(C)c5[nH]4)s3)c2)C1` (stereo not given): 3.81%. For `O=C(Nc1cc(F)cc(F)c1)N[C@H]1CCN(CCCCCNC(=O)C2CC2c2ccc(Cl)c(Cl)c2)C1` (stereo not given in full), the IFI worked out at 13.6%.

`COc1cccc2c(NN=Cc3cccc(F)c3)ccnc12` registered an IFI of 2.99%. The same measure for `COc1ccc(-c2ccccc2CNc2nc(NCCc3ccc(O)cc3)nc(N3CCNCC3)n2)cc1`: 13.4%; for `COc1ccc(Cl)cc1C(=O)Nc1ccc(-c2nc3ccccc3[nH]2)cc1`: 6.52%; for `N=C(Nc1cccc(Cc2ccccc2)n1)Nc1ncccn1`: 17.2%. The compound `O=C(NC1CCN(Cc2ccc3c(c2)OCCO3)CC1)c1ccc(-c2cccc(Cl)c2)s1` displayed an IFI of 15.2%. The same measure for `CCN1CCC(N(Cc2ccc(-c3ccc(C(F)(F)F)cc3)cc2)C(=O)Cn2c(SCc3cccc(F)c3F)cc(=O)c3ccccc32)C1` (stereo not given): 7.14%. `O=C(/C=C/c1ccc(Cl)c(Cl)c1)NCCCCCCN1CCCN(C(=O)Nc2ccc(C(F)(F)F)cc2)CC1` came in with an IFI of 12.3%. The same measure for `Cn1cc(-c2ccnc3[nH]c(-c4cccc(CNC5CCC(O)CC5)c4)cc23)cn1` (stereo not given): 8.11%; for `CCN(CCCN1CCCCC1)c1cc(C)nc(Nc2ccc(C(C)C)cc2)n1`: 10.3%; for `COC(=O)c1ccc(CCC(C)NCC(O)c2cccc(Cl)c2)cc1` (stereo not given): 2.88%. The same measure for `CN(C)Cc1ccc(-c2cc3c(-c4ccc(CN(C)C)cc4)ccnc3[nH]2)cc1`: 0%; for `O=S(=O)(Nc1cccc(CCN2CCCCC2CCN2CCCC2)c1)c1ccc(-c2ccccc2)cc1` (stereo not given): 14.5%.

The compound `CC1(CCc2ccccc2)N=C(N)N(Cc2ccccc2)C(=O)C1c1ccc(Cl)c(Cl)c1` (stereo not given) gave an IFI of 19.2%. In turn, `CC1CN(c2nc(NCCc3ccc(O)cc3)nc(NCc3ccccc3-c3ccc(C(F)(F)F)cc3)n2)CC(C)N1` (stereo not given) displayed an IFI of 17.2%. The same measure for `N=C(N)NN=Cc1ccccc1OCc1ccccc1Cl`: 6.72%. The same measure for `[O-][s+]1nc(NCCCN(Cc2cccs2)c2ccccn2)c(NCc2ccccc2)n1` (stereo not given): 4.83%. Take `CCCN1CCN(c2cc(S(=O)(=O)Nc3ccc(C(=O)NCc4cccc(C(F)(F)F)c4)cc3)ccc2OC)CC1`: the IFI is 24.1%. With `COc1ccc(S(=O)(=O)Nc2ccc(C(=O)NCc3ccccc3C(F)(F)F)cc2)cc1N1CCN(CC2CC2)CC1`, the IFI is 19.4%. `CC(C)(C)c1ccc(C(=O)NC2CCC(CCN3CCc4ccc(S(C)(=O)=O)cc4CC3)CC2)cc1C(F)(F)F` (stereo not given): the IFI is 21.6%. The same measure for `FC(F)(F)c1cccc(CCNc2nccc(NCc3ccc(Cl)cc3Cl)n2)c1`: 25%; for `COc1cc(NCCCNCc2cn(S(=O)(=O)c3ccccc3)c3ccccc23)nc2ccccc12`: 8.96%; for `COc1ccc2c(N/N=C/c3ccccc3[N+](=O)[O-])ccnc2c1`: 3.62%. The same measure for `CCNc1cc(C)nc(Nc2ccccc2)n1`: 2.94%; for `CCCc1ccc(S(=O)(=O)Nc2ccc3c(c2)CCC3)cc1`: 2.26%. `c1cc(CN2CCCCC2)cc(-c2ccc(-c3nc4ccccc4[nH]3)s2)c1` yielded an IFI of 2.86%. Under `CCN1CCC(N(Cc2ccc(-c3ccc(C(F)(F)F)cc3)cc2)C(=O)Cn2c(CCc3cccc(F)c3F)cc(=O)c3c2CCC3)CC1` stands 4.96%; under `CCNc1cc(C)nc(Nc2ccc(NC(=O)c3ccccc3Cl)cc2)n1`, 11.3%; under `O=C(/C=C/c1ccc(Cl)c(Cl)c1)NCCCCCN1CCC(CCNC(=O)/C=C/c2ccc(Cl)c(Cl)c2)CC1`, 11.2%. The same measure for `COc1ccc2ncc(F)c(CCN3CC(O)C(CNCc4ccccc4)C3)c2n1` (stereo not given): 2.94%; for `Cc1ccccc1Cc1cccc(/N=C(\N)Nc2ccc(Cl)cc2)n1`: 31.2%; for `Cc1cc(NC2CCCC2)nc(Nc2ccc(F)cc2)n1`: 9.09%. The same measure for `O=[N+]([O-])c1ccc(N/C(=N\c2ccccc2Br)NC2CCCc3ccccc32)c(O)c1` (stereo not given): 4.17%; for `Cc1cc(=NN=Cc2ccccc2F)c2cc(F)ccc2[nH]1`: 0%; for `O=C(Nc1ccc2c(c1)CCNCC2)c1ccc(-c2ccc(Cl)cc2)cc1`: 9.66%. As for `CCc1ccc(-n2cc(C(=O)c3cc(Br)ccc3O)cc(C#N)c2=O)cc1`, the IFI is 15.9%. The same measure for `N=C(N)Nc1ccc(OCCCCCOc2ccc(NC(=N)N)cc2)cc1`: 3.13%; for `CC(C)C[C@H](NC(=O)c1cc2ccccc2s1)C(=O)N[C@H]1CCN(Cc2ccc(OC[C@@H]3CCCN3C)c(Cl)c2)C1`: 6.67%. For the compound `CC(Cc1ccc(CN2CCN(Cc3ccccc3)CC2)cc1)NCC(O)c1cccc(C(F)(F)F)c1` (stereo not given), the IFI was 9.15%. Under `CC(=O)Nc1ncc(C(=O)Nc2cccc(-c3cccc(-c4nc5cc(C(F)(F)F)ccc5[nH]4)c3)c2)s1` stands 5.41%; under `Cc1cccc2nc(-c3cccc(-c4cccc(NC(=O)c5csnn5)c4)c3)[nH]c12`, 2.7%. The same measure for `O=S(=O)(Nc1cc2c(cc1OCCCN1CCCCC1)CCNCC2)c1ccc(-c2ccc(Cl)cc2)cc1`: 11.9%; for `O=C(NCCc1ccccc1)N(Cc1ccccc1-c1ccc(CNCCc2ccccc2)cc1)C1CCN(Cc2ccccc2)CC1`: 7.86%. Under `OC(c1cc(C(F)(F)F)nc2c(F)cccc12)C1CCCCN1` (stereo not given) stands 0%; under `c1ccc2[nH]c(-c3ccc(-c4ccc(CNCC5CCCO5)cc4)s3)nc2c1` (stereo not given), 6.86%.

In the case of `CC(C)Oc1ccc2ccccc2c1CNCCCCCCNCc1c(OC(C)C)ccc2ccccc12`, the IFI turned out to be 18.5%. The same measure for `O=C(Nc1cc(C(F)(F)F)cc(C(F)(F)F)c1)Nc1ccc(Cl)c(Cl)c1`: 19.1%. Compound `COc1ccc2ccccc2c1CCCCN1CCN(CC(c2ccc(F)cc2)N2CCC2)CC1` (stereo not given) registered an IFI of 18.4%.

`O=C(Nc1cccc(C(F)(F)F)c1)Nc1ccc(F)c([N+](=O)[O-])c1` had an IFI of 15.8%. The same measure for `CCCCN(CCCC)/C(=N/c1cccc(Cl)c1Cl)Nc1ccc(C#N)cc1O`: 7.14%; for `Cc1cccc(C(O)CNc2ccnc(Nc3cccc(-c4csc(C)n4)c3)n2)c1` (stereo not given): 13.6%.

For `Oc1ccc(CCNc2nc(NCCCOc3ccccc3-c3ccncc3)nc(N3CCNCC3)n2)cc1`, the IFI turned out to be 1.72%. Under `COc1ccccc1C1CCN(C2CCC(NC(=O)/C=C/c3cc(F)cc(C(F)(F)F)c3)CC2)CC1` (stereo not given) stands 11.5%; under `COc1cc(NCCCNCC2c3ccccc3Oc3ccccc32)nc2ccccc12`, 20.8%; under `OCCN1CCN(Cc2ccc(-c3cccc(-c4nc5cc(F)ccc5[nH]4)c3)cc2)CC1`, 3.92%. The compound `NC(=O)C1CCN(Cc2ccc(-c3cccc(-c4nc5cc(F)ccc5[nH]4)c3)cc2)CC1` returned an IFI of 0%. The same measure for `Cc1cc(NCCc2ccccc2)nc(NC(=N)Nc2cccc([N+](=O)[O-])c2)n1`: 6.21%; for `FC(F)(F)COc1c(CNCCCCCCNCc2ccc3ccccc3c2OCC(F)(F)F)ccc2ccccc12`: 14.9%; for `CC(C)CNCc1cccc(-c2ccc(CN(CCCN3CCN(C)CC3)C(=O)/C=C/c3ccccc3)cc2)c1`: 5.15%. As to `O=C(Nc1ccc(Cl)c(Cl)c1)Nc1cc(C(F)(F)F)ccc1Cl`, the IFI stood at 5.71%.

`COc1ccc2ccccc2c1C=NN=c1cc(C)[nH]c2c(C)cccc12`: the IFI turned out to be 1.48%. The compound `CCCCOc1c(CCNCCCCNCCc2cc(OC)c3ccccc3c2OCCCC)cc(OC)c2ccccc12` gave an IFI of 15%.

`Cc1c(C)c2c(c(C)c1O)CC[C@](C)(C(=O)N1CCC(CCN3CCC(c4c[nH]c5ccccc45)CC3)CC1)O2` came in with an IFI of 5.88%. Under `CCN(CC)CCCNc1ncc2c(-c3ccc(NC(=O)Nc4cc(C(F)(F)F)ccc4F)cc3)nn(C)c2n1` stands 10.8%; under `CC1(C)N=C(N)N=C(N)N1OCCCc1ccccc1`, 4.35%; under `CC(C)(C)c1ccc(C(=O)Nc2ccc3nc4c(c(N)c3c2)CCCC4)cc1`, 4.9%. Under `COc1ccc2nccc(N3CCN(CCNCc4ccc5c(n4)NC(=O)CO5)CC3)c2c1` stands 3.73%; under `COc1ccc(O)c(C(=O)c2cc(C(=O)NC3CCCCC3)c(=O)n(C3CCCCC3)c2)c1`, 10.8%. As to `O=C(NCCc1ccccc1)[C@H](Cc1ccccc1)Nc1ccnc(NCC2CCCCC2)n1`, the IFI was determined as 20.4%. Under `O=C(c1cc(-c2cccs2)n[nH]1)N1CCN(S(=O)(=O)c2ccc(Br)cc2)CC1` stands 0%; under `CCCc1cc(=O)[nH]c(-n2nc(C)cc2NC(=O)CC(c2ccccc2)c2ccccc2)n1`, 12.2%.

`CN1CCc2cc(NS(=O)(=O)c3ccc(-c4ccc(Cl)cc4)cc3)c(OCCCN3CCCCC3)cc2CC1` yielded an IFI of 18.6%. The compound `C=CC(C)C1OC(=O)c2cc(OC)cc(OC)c21` (stereo not given) displayed an IFI of 27%. The same measure for `Cc1nc(-c2cccc(Nc3nccc(NCC(O)c4ccccc4C)n3)c2)cs1` (stereo not given): 13.6%; for `COc1ccc(CNCCc2cccs2)cc1-c1cccc(S(=O)(=O)NCCN2CCCC2)c1`: 9.8%; for `O=C(Nc1ccccc1)N(Cc1ccc(-c2cccc(CNC3CCCC3)c2)cc1)C1CCN(Cc2ccccc2)CC1`: 7.04%. Consider `CN1CCN(CC2(Nc3nccc(NCCc4cn(C)c5ccccc45)n3)CCCCC2)CC1`, for which the IFI was 14.3%. In turn, `CN(C)CCn1c(=N)n(CC(O)c2ccc(Cl)c(Cl)c2)c2ccccc21` (stereo not given) yielded an IFI of 2.21%.
